Experimental data as given in the supplement of paper PMC7801607.

Experiments:
CHO = assay: % viability of CHO cells (MTT); higher = less toxic; conditions: 48 h
In short: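 For 48 h, attached CHO cells (10^6 cells/well, 200 µL, seeded the night before) were kept in fresh medium carrying compound at 2 or 20 µM. A colorimetric tetrazolium (MTT) assay then gave survival as percent viability versus untreated cells.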

HepG2-A16-CD81 = assay: % inhibition of HepG2 viability (CellTiter-Glo); higher = more toxic; conditions: 5 µM;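 further: HepG2-A16-CD81 hepatoma cells plated as in the liver-stage assay but without sporozoites, with DMSO wells as negative and 25 µM puromycin as positive control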
[1] = system: Plasmodium falciparum NF54 stage IV/V gametocytes; assay: % inhibition of gametocyte viability (PrestoBlue); higher = more inhibition; conditions: 48 h
In short: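 Stage IV/V NF54 gametocytes at 2% gametocytaemia and 5% haematocrit (100 µL/well) were treated with compound at 1 or 5 µM and incubated for 48 h at 37 °C under stationary, hypoxic conditions. PrestoBlue (10 µL) was then added for 2 h, and fluorescence at 612 nm was read on 70 µL of transferred supernatant. Percent inhibition of gametocyte viability was normalised to vehicle and kill controls within one run.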

[2] = system: Plasmodium falciparum NF54 asexual blood stage; assay: % inhibition of asexual blood stage proliferation (pLDH); higher = more inhibition; conditions: 72 h
In short: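 Plasmodium falciparum NF54 ring-stage cultures (1% haematocrit, 2% parasitaemia) were incubated with compound at 2 or 20 µM for 72 h at 37 °C under 4% CO2, 3% O2 and 93% N2. Survival was read at 620 nm with the parasite lactate dehydrogenase assay. Results were reported as percent inhibition of asexual proliferation relative to controls.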

[3] = system: Plasmodium falciparum NF54 stage IV/V gametocytes; assay: % inhibition of gametocyte viability (ATP bioluminescence); higher = more inhibition; conditions: 24 h
In short: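 Stage IV/V NF54 gametocytes from density gradients (30,000 per well, 96-well plates) were incubated with compound at 1 or 5 µM for 24 h at 37 °C. A single run supplied percent inhibition of gametocyte viability, based on ATP measured with Promega BacTiter Glo and normalised to control wells.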

[4] = system: Plasmodium falciparum NF54 stage IV/V gametocytes; assay: % inhibition of gametocyte viability (luciferase reporter); higher = more inhibition; conditions: 48 h
In short: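 Stage IV/V gametocytes of the NF54-Pfs16-GFP-Luc line (2% gametocytaemia, 2% haematocrit) were exposed to compound at 1 or 5 µM. Incubation was 48 h at 37 °C, stationary and hypoxic. Luminescence was read on 30 µL lysate plus 30 µL Promega luciferin substrate on a GloMax-Multi+ reader with 10 s integration. Percent inhibition was normalised to DMSO and kill controls from a single run.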

Row | Compound | % viability of CHO cells (CHO; 2 µM) [%] | % viability of CHO cells (CHO; 20 µM) [%] | % inhibition of HepG2 viability (HepG2-A16-CD81) [%] | % inhibition of gametocyte viability ([1]; 1 µM) [%] | % inhibition of gametocyte viability ([1]; 5 µM) [%] | % inhibition of asexual blood stage proliferation ([2]; 2 µM) [%] | % inhibition of asexual blood stage proliferation ([2]; 20 µM) [%] | % inhibition of gametocyte viability ([3]; 1 µM) [%] | % inhibition of gametocyte viability ([3]; 5 µM) [%] | % inhibition of gametocyte viability ([4]; 1 µM) [%] | % inhibition of gametocyte viability ([4]; 5 µM) [%]
1 | O=C(/C=C/n1cnc(-c2cc(C(F)(F)F)cc(C(F)(F)F)c2)n1)NNc1cnccn1 | 102 | 103 | -11.2 | 11.2 | -0.3 | -23.5 | 56.5 | 0.272 | < 0 | 0.0379 | < 0
2 | CCC(C)(C)c1ccc(CC(C)CN2C[C@@H](C)O[C@@H](C)C2)cc1 (stereo partly specified) | 100 | 124 | -1.79 | < 0 | 4.53 | 89.6 | 82 | < 0 | < 0 | < 0 | < 0
3 | O=C(O)[C@H]1C2CCC(CC2)[C@@H]1Nc1nc(-c2c[nH]c3ncc(F)cc23)ncc1F | 91.6 | 97.8 | -9.1 | < 0 | < 0 | 11.9 | 55.2 | 0.663 | 2.93 | < 0 | < 0
4 | C[C@H](c1cccc2ccccc12)N(C)Cc1ccccc1 | 98.5 | 116 | 0.334 | 6.61 | 7.59 | 9.39 | 18.9 | < 0 | < 0 | < 0 | < 0
5 | c1cnc(NCc2ccc(CNc3ncccn3)cc2)nc1 | 85.1 | 77.7 | -9.29 | 9.96 | 14.8 | 13.7 | 35.1 | < 0 | < 0 | 3.69 | < 0
6 | O=S(=O)(Nc1ccccc1)c1ccc(NC(=S)Nc2ccccc2)cc1 | 84.1 | 81.9 | -1.98 | 7.06 | 6.95 | 43.6 | 45.2 | < 0 | < 0 | < 0 | < 0
7 | CCc1c(OCC2CCC2)c2cc(F)ccc2[nH]c1=O | 78.6 | 52.7 | -2.38 | 14.3 | 2.83 | 26.9 | 36 | 7.14 | < 0 | < 0 | < 0
8 | CCC(C)n1ncn(-c2ccc(N3CCN(c4ccc(OCC5COC(Cn6cncn6)(c6ccc(Cl)cc6Cl)O5)cc4)CC3)cc2)c1=O (stereo unspecified) | 119 | 119 | 26.2 | 2.77 | 1.55 | 10.1 | 83.4 | 3.02 | < 0 | < 0 | < 0
9 | CCNC(=O)Nc1cn2c(-c3ncc(CC)cn3)cc(-c3cccnc3)cc2n1 | 91.8 | 58.4 | 0.015 | 19.9 | 36.7 | 46 | 88.1 | 7.29 | 24.5 | 1.08 | 6.06
10 | O=S(=O)(Nc1cccc2cccnc12)c1ccccc1 | 85 | 121 | 5.35 | 4.79 | < 0 | 8.89 | 70 | < 0 | < 0 | < 0 | < 0
11 | Clc1cc(Cl)c2c(c1)CCc1ccccc1C2n1ccnc1 (stereo unspecified) | 100 | 76.3 | 26.4 | 64.7 | 76.1 | 94.1 | 89.5 | 25.2 | 75.4 | < 0 | 81.4
12 | COc1ccc2nc(-c3ccccc3)cc(O)c2c1 | 85.4 | 80.2 | 6.13 | < 0 | 7.99 | 66.9 | 94.3 | 29.5 | 13.5 | < 0 | 8.89
13 | COCCn1cnc2c(=O)[nH]c(Nc3ccccc3)nc21 | 103 | 63.9 | 5.25 | < 0 | 0.985 | 28.3 | 62.8 | 7.08 | 5.85 | 14.5 | 5.09
14 | CCNC(=O)Nc1cc(-c2ccccc2)c(-c2cncc(C(=O)O)c2)cn1 | 109 | 94 | -1.59 | 19.7 | 30.2 | -11.2 | -0.305 | < 0 | < 0 | < 0 | < 0
15 | CC(C)Nc1ncnc2c1cnn2-c1ccc(Cl)cc1 | 89.8 | 122 | 13.3 | 17.9 | 15.6 | 18.3 | 69.3 | < 0 | < 0 | < 0 | 62.4
16 | Cc1ccn2c(C(=O)NCc3ccccc3)c(C)nc2c1 | 276 | 53.7 | -0.843 | 3.75 | 36.6 | 44.3 | 74.9 | < 0 | < 0 | 2.75 | 0.0756
17 | CC(C)CCN1C(=O)C(C2=NS(=O)(=O)c3cc(NS(C)(=O)=O)ccc3N2)=C(O)[C@@H]2[C@H]3CC[C@H](C3)[C@@H]21 | 99.3 | 109 | 6.58 | 9.05 | 13.6 | 37.2 | 56.6 | < 0 | < 0 | 1.44 | 8.86
18 | O=C(/C=C\n1cnc(-c2cc(C(F)(F)F)cc(C(F)(F)F)c2)n1)NNc1ccccn1 | 117 | 91.3 | 31.8 | 10.8 | < 0 | 13.9 | 40 | < 0 | < 0 | 13.4 | < 0
19 | Cc1cccc(C)c1C(=O)Nc1nc(-c2ccccn2)cc2ccccc12 | 104 | 17.3 | 32.4 | 13.5 | 53.2 | 79.3 | 104 | 73.4 | 90.8 | < 0 | 68.3
20 | CC1CCc2c(N3CCC(O)CC3)c(F)cc3c(=O)c(C(=O)O)cn1c23 (stereo unspecified) | 84.2 | 87.6 | 2.9 | < 0 | 11.7 | 69.7 | 98.8 | < 0 | < 0 | 1.04 | 6.66
21 | Cc1oncc1C(=O)Nc1ccc(C(F)(F)F)cc1 | 113 | 96.1 | -5.44 | < 0 | < 0 | 50.7 | 38 | 12 | < 0 | 23.8 | 45.6
